PubChem BioAssay AID493179 (National Center for Advancing Translational Sciences (NCATS), 2011)
Results filed as inconclusive are left out. Activity calls are given as the source filed them. Calls follow the shape of the dose curve; as a rule, active = well fitted inhibition curve with a large enough effect; inconclusive = small, poorly fitted or top-dose-only effect; inactive = flat fitted curve, though single readings scatter.

Experiment: Secondary Assay for General miRNAs Modulators and/or Inhibitors/Activators of miR-21: miR-30 Firefly Luciferase Assay for second round cherrypicks
Conditions: HeLa miR-30 FLuc reporter, luminescence, 48 h
Text: MLPCN Grant: 1 R21 NS059478-01 Assay Provider: Qihong Huang, The Wistar Institute NCGC Assay Overview: MicroRNAs (miRNAs) are endogenously encoded small (~20-25 nucleotides), nonprotein-coding RNAs that are involved in post-transcriptional repression of target messenger RNAs (mRNAs) (Le and Hannon, 2004). Estimated to be involved in the regulation of 30% of all protein-coding mRNAs (Filipowicz et al., 2008), miRNAs play a significant role in many biological processes including cellular differentiation and tissue development (Ghildiyal and Zamore, 2009). […] Compounds active in the miR-21 FLuc assay were clustered using Leadscope and active chemical series were prioritized based on chemical properties, potential for medicinal chemistry optimization, and SAR. Within each chemical series, representative compounds were re-acquired to test for activity in a secondary assay based on the quality of their CRC, efficacy, and potency. […]
NCGC Assay Protocol Summary: Reagents: HeLa cells stably expressing firefly luciferase (FLuc) under the control of a CMV promoter (upstream) and a miR-30 binding sequence directly downstream of the gene. […] After a 15 minute incubation to allow for cell lysis, luciferase activity was measured using a ViewLux CCD imager (PerkinElmer), with an average exposure time of 2-12 seconds. […]

Structure (SMILES): O=c1c2ccccc2nc(Cc2ccccc2)n1-c1ccccc1
- Potency: 20 µM (active)
